# PubChem BioAssay (Tox21)
# Inconclusive results are not listed. Unmarked numbers belong to inactive results. Activity calls are given as the source filed them. The call rests on the fitted dose curve; in most records, active means well fitted inhibition curve with a large enough effect in the repeat runs; inconclusive means weak or mixed curves; inactive means no such curve, though single readings can be large or run the other way.
# Biological target: Cytochrome P450 3A4 (Homo sapiens) (UniProt P08684)
# Sequence (P08684 whole entry, looked up): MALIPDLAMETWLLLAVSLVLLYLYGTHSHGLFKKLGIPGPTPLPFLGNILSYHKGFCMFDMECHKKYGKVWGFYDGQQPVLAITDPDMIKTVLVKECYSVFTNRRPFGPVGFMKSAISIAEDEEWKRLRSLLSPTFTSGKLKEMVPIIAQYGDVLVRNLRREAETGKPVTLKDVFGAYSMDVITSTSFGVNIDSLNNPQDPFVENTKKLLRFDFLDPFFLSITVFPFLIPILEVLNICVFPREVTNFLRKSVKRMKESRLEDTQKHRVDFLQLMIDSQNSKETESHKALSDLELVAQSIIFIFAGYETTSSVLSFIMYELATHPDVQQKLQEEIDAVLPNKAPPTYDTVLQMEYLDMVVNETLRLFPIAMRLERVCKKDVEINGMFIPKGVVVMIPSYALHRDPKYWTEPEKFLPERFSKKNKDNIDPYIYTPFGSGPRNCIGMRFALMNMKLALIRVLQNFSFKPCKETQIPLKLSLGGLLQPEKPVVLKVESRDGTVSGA
# Assay: Cytochrome P450 Family 3 Subfamily A Member 4 (CYP3A4) small molecule antagonists: luciferase reporter qHTS assay (AID 1671201); further: nearly all actives have a fitted effect of over 50% in size
# Conditions: P450-Glo CYP3A4 enzyme, luciferin luminescence, 1 h; series mostly up to 115 µM; activity change, negative = inhibition: at the top concentration
# Text: National Center for Advancing Translational Sciences [NCATS]
# U.S. Environmental Protection Agency [EPA]
# National Institutes of Environmental Health Sciences [NIEHS]
# National Toxicology Program [NTP]
# U.S. Food and Drug Administration [FDA]
# Cytochrome P450 (CYP) enzymes are membrane-bound hemeproteins that play a key role in metabolism of drugs and xenobiotics. Evaluation of the effect of chemicals on CYP isozymes is useful to minimize the adverse drug reactions and toxicities in drug development process. Tox21 chemicals were tested for their effect on CYP enzyme activities by using P450-Glo (TM) screening systems (Promega Corporation, Madison, WI). These systems provide a luminescent method containing proluciferin substrates and are converted to luciferin products by CYP isozymes. The luciferin products formed are detected with a luciferin detection reagent, and the amount of light produced is proportional to CYP activity. P450-Glo (TM) CYP3A4 screening system (Catalog. No. V9910) was used to detect the compounds that interfere in CYP3A4 activity. The positive control compound used for CYP3A4 assay is ketoconazole (Sigma-Aldrich, St. Louis, MO).
# Tox21 Assay Protocol Summary:
# Two ul of enzyme-substrate mix was dispensed into medium binding white/solid 1536-well plates (Greiner Bio-One North America Inc., Monroe, NC) using a BioRaptr Flying Reagent Dispenser (FRD, Beckman Coulter, Brea, CA). Compounds dissolved in DMSO and positive control (ketoconazole) were transferred to the assay plates at 23 nl using a Pintool station (Wako, San Diego, CA). The assay plates were incubated at room temperature for 10 min. Then 2 ul of NADPH regeneration solution was added to each well of the assay plates using an FRD and incubated at room temperature for 1 h. The reaction was stopped by adding 4 ul of detection reagent using an FRD and after 20 min incubation at room temperature the luminescence signal was measured using a ViewLux plate reader (Perkin Elmer, Shelton, CT). Data were expressed as relative luminescence units.
# On the % scale 0 is the no-effect control and ±100 the full control effect; potency means the concentration at half of the fitted maximal effect.
SMILES,"activity change, negative = inhibition",Potency
OC[C@H]1O[C@@H](O[C@H]2[C@H](O)[C@@H](O)[C@H](O)O[C@@H]2CO)[C@H](O)[C@@H](O)[C@H]1O,2.57%,
CC1=NN(c2cc(Cl)c(S(=O)(=O)O)cc2Cl)C(=O)C1N=Nc1ccc(S(=O)(=O)O)cc1 (stereo not given),22.5%,
CC1=C2[C@H](/C=C(\C)C(=O)O)CC[C@@H](C)[C@H]2CC1,-2.07%,
CN1CCN(N)CC1,1.09% [at 52.9 µM],
CCCCCCn1c(=O)c2c(ncn2C)n(C)c1=O,-0.37% [at 52.9 µM],
C=CCCC=C,0.976%,
CCCCCCCCc1ccc(S(=O)(=O)O)cc1,75.5%,
CCc1cc(Cl)c(OC)c(C(=O)NC[C@@H]2CCCN2CC)c1O,-1.46% [at 52.9 µM],
CCOC(=O)c1ccccc1O,11.1% [at 52.9 µM],
CC(C)C(=O)OCC(C)(C)C(O)C(C)C (stereo not given),0.772%,
Cc1c[nH]c(=S)[nH]c1=O,-21.3%,
COc1cc(C)ccc1C(C)C,1.47%,
NC(=O)NS(=O)(=O)c1ccc(Cl)cc1,10.7% [at 52.9 µM],
OCC(CBr)(CBr)CBr,9.36%,
COc1cc(Cl)ccc1Cl,20.7%,
COc1ccccc1OCC(O)COC(N)=O (stereo not given),-0.68% [at 52.9 µM],
CCCC1CCC(=O)O1 (stereo not given),6.78%,
CC1=CC(=O)CC(C)(C)C1=O,11.4%,
ICCc1ccccc1,4%,
CC(=O)Nc1ccc(C)c(Cl)c1,,39.9 µM (active)

SMILES,"activity change, negative = inhibition",Potency
CCN(CC)C(=O)N(CC)CC,11.6%,
C[C@]12CCC(=O)C=C1CC[C@@H]1[C@@H]2CC[C@@]2(C)[C@H]1CC[C@]2(O)C(=O)CO,34.3% [at 52.9 µM],
CCOc1ccc(OCC)c(Cl)c1,10.9%,
O=c1[nH]cnc2c1ncn2[C@@H]1O[C@H](CO)[C@@H](O)[C@H]1O,0.632% [at 52.9 µM],
CCCCN1C[C@H](O)[C@@H](O)[C@H](O)[C@H]1CO,10.6% [at 52.9 µM],
CC(C)(C)c1cccc(O)c1,2.65%,
Cc1cc2nc(N)sc2cc1C,,25.4 µM (active)
CCCCc1ccc2nc(NC(=O)OC)[nH]c2c1,14% [at 52.9 µM],
CC(=O)Oc1cc(C(C)C)c(OCCN(C)C)cc1C,9.71% [at 52.9 µM],
CN1CCN(c2c(F)cc3c(=O)c(C(=O)O)cn(CCF)c3c2F)CC1,4.13% [at 52.9 µM],
CC(C)C(=O)OC/C=C/c1ccccc1,-17.9%,
O=Cc1ccc(O)c(O)c1O,-19.1% [at 52.9 µM],
COC(=O)c1ccc(OC)cc1,13.1%,
CCCCCCCCCCCCOCCOS(=O)(=O)O,-13.2%,
O=C(O)[C@@H]1CSCN1,3.85% [at 52.9 µM],
CC(C)CCCCCCc1ccc(OCCOCCO)cc1,-23.1%,
O=C(CCCl)NCc1ccccc1,0.365% [at 52.9 µM],
COc1cc(N)c(Cl)cc1C(=O)NC1CCN(Cc2ccccc2)CC1,,1.55 µM (active)
O=C(O[C@@H](C(=O)O)[C@@H](OC(=O)c1ccccc1)C(=O)O)c1ccccc1,-11.9%,
O=C(O)[C@@H](O)[C@H](O)[C@H](O)[C@@H](O)C(=O)O,0.39% [at 52.9 µM],
